Results on 40 compounds are retold here after PubChem BioAssay (NCI).

Compounds without any hit were thinned out: in the full panel of roughly 83,000, 20% have a hit.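 Assay: single dose, 48 h. Readout: percent growth (0 = no net growth; negative = cell death). Active: <10.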 Unmarked numbers belong to inactive results. The source made the active and inactive calls.

The assay deals with U251 CNS. The assay is described as follows: NCI-60 one-dose screen, 48 h (100 = growth as untreated, 0 = no growth, -100 = all killed). As to conditions: 10 µM. The procedure:
Growth inhibition of the U251 human tumor cell line is measured as a screen for anti-cancer activity. Cells are grown in 96 well plates and exposed to the test compound for 48 hours. Compounds are tested at a single concentration, which is 10^-5 M for most compounds. The reported endpoint is percent growth (GI% or GIPRCNT), where numbers from 0 - 100% represent growth inhibition, and numbers from -100% - 0 represent cell death. For example, a value of 40 represents 60% growth inhibition. A value of 0 means no net growth occurred over the course of the experiment. A value of -40 indicates 40% of cells at the beginning of the experiment died by the end of the experiment. A value of -100 means all cells are dead at the end of the experiment.
NCI-60 Human Tumor Cell Lines Screen was performed using the standard one-dose NCI protocol, which is described in more detail at https://dtp.cancer.gov/discovery_development/nci-60/default.htm.
Compounds with GIPRCNT values below 10 were considered active. Activity score was based on GIPRCNT using the following formula: […]
Score is 0 for GIPRCNT values of 100 or above, 50 for GIPRCNT values of 0, and 100 for GIPRCNT values of -100.
For `Clc1ccc(-c2cn(-c3ccccc3)c(-c3ccccc3)n2)c(Cl)c1`, the growth was -100% (active).

As for `COc1ccc(Nc2cc(C)nc(NCCCNc3ccnc4cc(Cl)ccc34)n2)cc1`, the growth is -88.8% (active).

For `COc1ccc(-c2nn(-c3cccc(NC(=O)Nc4cc(C(F)(F)F)cc(C(F)(F)F)c4)c3)cc2-c2ccncc2)cc1Cl`, the growth was -75.5% (active).

Regarding `Cc1ccc(-c2nc(/C=C3/C(=O)N(C)c4ccc(F)cc43)c3ccccn23)cc1`, the growth was 80.8%.

For the compound `N=C(N)c1ccc(-c2ccc(-c3cccs3)s2)cc1`, the growth was -48.5% (active).

As to `Cn1c(C(N)=O)cc2c1-c1nc(Nc3ccccc3)ncc1CCC2`, the growth is 26.9%.

In the case of `O=C1CC[C@@H]2CCCC[C@@H]2C1`, the growth was 108%.

With `CC(C)=CCc1cc(O)cc2c1OC(C=C(C)C)C1=C2C(=O)C2=C(NCCS2(=O)=O)C1=O` (stereo not given), the growth was -85% (active).

Regarding `O=C(Nc1ccncc1)C(=O)c1cn(S(=O)(=O)c2cccc(Cl)c2)c2ccccc12`, the growth was 61.2%.

Regarding `CCOC(=O)CCC(NC(=O)c1ccc(N)cc1)C(=O)OCC` (stereo not given), the growth is 105%.

Consider `COc1cc(Cl)cc(-c2nn(-c3cccc(NC(=O)Nc4ccc(Cl)c(Cl)c4)c3)cc2-c2ccncc2)c1`, for which the growth was 3.01% (active).

As to `C#Cc1ccc(-n2c(/C=C/c3ccc(Cl)c(F)c3)nc3ncccc3c2=O)cc1`, the growth is -53.9% (active).

With `O=[N+]([O-])c1cccc(-c2ncc(-c3ccc(Cl)cc3Cl)[nH]2)c1`, the growth was -100% (active).

On to `CC1CC(=O)OC(C)C1` (stereo not given), for which the growth was 101%.

For `CC(=O)/C(=C/c1ccccc1)C(=O)CC(C)C`, the growth is 63.6%.

As for `CCOC(=O)N1C=CC2C=CC1C1C=CC=CC2N1C(=O)OCC` (stereo not given), the growth was 93.5%.

As for `CN(C)CCN1C(=O)c2cccc3cc(N)cc(c23)C1=O`, the growth is 18.4%.

On to `CN(CCc1ccccn1)c1ccccc1`, for which the growth is 96.4%.

In the case of `COc1cc(Cl)cc(-c2nn(-c3cccc(NC(=O)Nc4cc(C(F)(F)F)cc(C(F)(F)F)c4)c3)cc2-c2ccncc2)c1`, the growth is -58% (active).

Take `COc1ccc(-c2nn(-c3cccc(NC(=O)c4cc(C(F)(F)F)cc(C(F)(F)F)c4)c3)cc2-c2ccncc2)cc1Cl`: the growth is 54.7%.

Take `COc1ccc(Nc2ncnc3c2c(SC)nn3-c2ccccc2)cc1`: the growth is 84.1%.

`O=C(Nc1ccncc1)C(=O)c1cn(S(=O)(=O)c2cc(Cl)cc(Cl)c2)c2ccccc12`: the growth was 58.1%.

As to `COc1ccc2c(c1)C(=O)c1c-2c(OCCN(C)C)nc2ccccc12`, the growth was 21.1%.

Regarding `C#Cc1ccc(-n2c(/C=C/c3ccc(O)c(OC)c3)nc3ncccc3c2=O)cc1`, the growth is 94.1%.

`CCCCCCN1C(=O)C2=C(c3ccc(Cl)cc3)Nc3c(c(C)nn3-c3ccccc3)C2c2ccccc21` (stereo not given): the growth was 87.8%.

`O=C(/C=C/c1cc2ccccc2[nH]c1=O)c1ccc2c(c1)OCO2`: the growth is 86.4%.

As for `S=C1SCC(c2ccccc2)S1` (stereo not given), the growth was 95.5%.

As to `CC[C@H]1CCC/C=C/[C@@H]2C[C@H](O)C[C@H]2[C@H](O)/C=C/C(=O)O1`, the growth was 15.7%.

On to `CS(=O)(=O)Nc1ccc(Nc2c3ccccc3nc3cc([N+](=O)[O-])ccc23)cc1`, for which the growth was 21%.

In the case of `COc1cc(/C=N/NC(=O)c2ccccc2Nc2cccc(C(F)(F)F)c2)cc(OC)c1OC`, the growth is -32.1% (active).

For `N=C(N)c1ccc(-c2ccc(-c3ccco3)o2)cc1`, the growth is 53.5%.

On to `O=C1ON=[N+](c2ccc(Cc3ccc([N+]4=NOC(=O)C4CN4CCOCC4)cc3)cc2)C1CN1CCOCC1` (stereo not given), for which the growth is 62.8%.

For the compound `COc1ccc(-c2nc(-c3nc4cc(Cl)c(F)cc4[nH]3)c3ccccn23)cc1`, the growth is 62.5%.

As for `O=C1/C(=C\c2ccc(Cl)cc2)CN(C(=S)Nc2ccccc2)C/C1=C\c1ccc(Cl)cc1`, the growth is -97.7% (active).

Take `COc1ccc(-c2nc(-c3nc4cc(Cl)c(Cl)cc4[nH]3)c3ccccn23)cc1`: the growth is 22.6%.

For `Oc1[nH]c2ccc(Cl)cc2c1/C=c1/ccc2c(c1)N=C(c1cc(F)cc(F)c1)N=2`, the growth was 73.9%.

As for `CN1CCC2(CC1)NC(=O)c1c(c3ccc(Cl)c(Cl)c3n1C)C2C#N` (stereo not given), the growth was 90.6%.

Turning to `Cc1cccc(Cl)c1NC(=O)c1ccc2nc(NC(=O)NC3CCN(C)CC3)sc2c1`, the growth is 80.5%.

Regarding `Fc1ccc2nc(-c3nc(-c4ccccc4)n4ccccc34)[nH]c2c1`, the growth is -67% (active).

As to `CC(C)(C)c1cc(Br)cc(C(C)(C)C)c1O`, the growth was 99.8%.
